# Compound activity (PubChem BioAssay)
# Anthrax LF prot – anthrax lethal factor protease inhibition; P15917; multiplex microsphere protease cleavage assay, LF; inhibition, % at 10 µM; 0.12% of 360,000 active; AID 588501; further: plate controls were buffer without enzyme for full effect and enzyme alone for no effect
# 3CLpro inhibitor – SARS-CoV 3CLpro protease inhibition; P0C6X7; 0.14% of 290,000 active; recombinant SARS-CoV 3CLpro, quenched FRET peptide cleavage; inhibition, % at 6 µM; in the data active means inhibition above about 12%
# Bead autofluor – counter-screen for toxin protease inhibitors: compound fluorescence | 3.1% of 360,000 active | compound autofluorescence counterscreen, microsphere flow cytometry; stronger effect = higher value | fluorescence intensity (concentration not given with the values) | AID 624483; in the data active means fluorescence intensity above about 16000; inconclusive means no clear call, values can overlap the other calls
# CCHF vOTU inh – blocks the CCHF virus ovarian tumor domain protease; 0.55% of 370,000 active; inhibition, % at 11.5 µM; CCHFV vOTU protease, Pep-AMC fluorescence; AID 651958; in the data active means inhibition above about 30%; further: 0% = vehicle wells with enzyme and 100% = no enzyme wells
# BoNT A protease – blocks Botulinum neurotoxin A light chain protease. inhibition, % at 10 µM. multiplex microsphere protease substrate cleavage, flow cytometry. 0.17% of 360,000 active; further: plate controls were buffer without enzyme for full effect and enzyme alone for no effect
# BoNT-F LC inh – BoNT F light chain protease inhibition | AID 588497 | 0.22% of 360,000 active | inhibition, % at 10 µM | Multiplex microsphere protease cleavage assay, flow cytometry; in the data active means inhibition above about 35%, passing the limit was not always enough; inconclusive means no clear call, values can overlap the other calls; further: plate controls were buffer without enzyme for full effect and enzyme alone for no effect
# An asterisk follows results filed as active; u = inconclusive; x = no result given; ! = a repeat was not active. In the library only some 3.9% were active in any assay of this set; here they are far more common. Unless noted, no stated cut-off is given here; in the data, active means inhibition above about 30%; inconclusive means no clear call, values can overlap the other calls; inactive means below that.
SMILES,Anthrax LF prot,3CLpro inhibitor,Bead autofluor,CCHF vOTU inh,BoNT A protease,BoNT-F LC inh
CC1(C)CC(CCC(=O)Nc2ccc(S(N)(=O)=O)cc2)C(=O)O1 (centres undefined),-2.5,-1.0,22673*,-2.4,u,-2.8
Cc1ccc2c(c1)N(CC(=O)N1CCCCCC1)C(=O)C(C)O2 (centres undefined),-2.3,1.4,3871,17.9,0.7,-19.7
COCc1nnc(NC(=O)CSc2ccccc2)s1,0.5,1.5,22373*,-5.6,0.2,-1.4
Cc1c(C(=O)N2CCN(S(C)(=O)=O)CC2)oc2ccccc12,0.7,1.5,20670*,-9.6,0.5,-0.2
C=CCSc1nc(O)c(CC)c(=O)n1C(C)CC (centres undefined),-4.5,-1.9,24804*,-0.1,u,-6.4
COc1ccc(N(CC(=O)Nc2ccccc2C(=O)NCc2ccco2)S(C)(=O)=O)cc1,-2.5,-3.3,22786*,5.7,0.5,0.9
COc1ccc(CN(C2CCCC2)S(=O)(=O)c2cc(Br)ccc2Br)c(OC)c1,x,x,x,10.2,x,x
O=C(CN1C(=O)S/C(=C\c2cccs2)C1=O)Nc1ccc(C(=O)O)c(O)c1,-0.8,13.5*,5110,23.5,1.8,2.1
O=C(NCc1ccc(F)cc1)C1CCCN(C(=O)Nc2ccccc2)C1 (centres undefined),-4.4,-3.6,19569*,-8.7,u,-0.6
O=C(Nc1cc(C(F)(F)F)ccc1N1CCOCC1)C1Cc2ccccc2CN1C(=O)c1ccco1 (centres undefined),2.4,5.0,20221*,3.0,2.5,-1.2
O=Cc1ccc(N2N=C(c3ccccc3)CC2c2ccccc2)cc1 (centres undefined),2.4,0.1,4507,-22.3,41.5*,53.1*
Cn1c(-c2ccc(C=O)s2)nc2c3ccccc3c3ccccc3c21,48.2*,6.8,2883,3.8,79.3*,39.7*
COc1nc(-c2cccs2)cc(-c2ccc(C)cc2)c1C#N,-3.1,-3.9,21880*,4.2,5.1,5.2
Cc1ccc(C)n1-c1nc(=S)[nH][nH]1,-0.9,-3.7,16597*,-7.5,-0.8,-0.6
Cc1c(NC(=O)c2cc(=O)[nH]c3ccccc23)c(=O)n(-c2ccccc2)n1C,-0.4,8.1,17099*,7.8,-2.7,-5.3
Cc1ccc(C)c(NC(=O)Cn2nnc(-c3ccncc3)n2)c1,x,x,x,0.2,x,x
CCOC(=O)[C@]12CCCC=C1N(CCCOC)C(=O)[C@@H]2CC(=O)NCc1ccccc1,x,x,x,-3.5,x,x
O=C(O)CSCc1cnn(-c2ccccc2)c1-n1cccc1,1.0,0.3,10818,-5.7,-0.3,-5.4
Cc1ccc2c(Cl)c(C(=O)NCc3cccnc3)sc2c1,1.8,7.4,20230*,-4.0,u,0.2
CN(Cc1ccccc1)C(=O)c1nc[nH]c1C(=O)N1CCc2ccccc2C1,-10.8,x,3240,-5.8,0.0,-0.8
C=CCN1C(=O)[C@@H](CC(=O)NCCCOC)[C@]2(C(=O)OC)CCCCC=C12,x,x,x,-3.6,x,x
CC(C)=NNc1nc(-c2ccccc2)cs1,-0.4,-1.2,2266,-6.5,1.3,-3.2
CCc1ccc(OCC(=O)OCC(=O)NC2CCCC(C)C2C)cc1 (centres undefined),-0.9,x,3972,10.0,-0.3,-8.0
CCc1ccc(CN2CCN(c3ncccn3)CC2)cc1,7.6,-8.2,3994,7.6,-1.3,44.4*
Cc1ccc(NC2=NC(c3ccc(C)cc3)n3c(nc(C)cc3=O)N2)cc1 (centres undefined),-1.9,4.7,23058*,-0.4,-2.8,-7.6
SMILES,Anthrax LF prot,3CLpro inhibitor,Bead autofluor,CCHF vOTU inh,BoNT A protease,BoNT-F LC inh
CCCNC(=O)COc1ccc2c(=O)c(Oc3ccccc3F)coc2c1,0.5,-3.9,2409,-0.2,-0.1,-2.9
O=C(NNc1ccccn1)C(=O)NNS(=O)(=O)c1ccc(Cl)cc1,0.1,-5.5,23954*,-3.7,-1.3,-0.5
CC(SCc1ccccc1)C(=O)Nc1ccc2c(c1)OCO2 (centres undefined),-4.4,3.6,16775*,1.3,-1.0,-8.0
Cc1ccccc1-n1nc2c(c1NC(=O)COc1ccc(Cl)cc1)CS(=O)C2 (centres undefined),-2.8,-0.7,5267,-2.2,-0.1,-11.7
CC(=O)N1CCN(S(=O)(=O)c2ccc3c(c2)oc(=O)n3C)CC1,x,x,x,-4.0,x,x
COC(=O)c1ccc(C(=O)OC)c(NC(=S)N2CCCC(CO)C2)c1 (centres undefined),-1.3,-0.3,4215,-29.9,0.2,-0.7
CCc1nnc(NC(=O)c2ccc(COc3ccc(C)cc3)o2)s1,0.8,-1.3,23447*,5.2,-0.9,-1.3
CCOc1ccccc1C(=O)NCCc1cnc[nH]1,1.0,3.1,4176,-6.2,-3.7,-25.0
Cc1ccc(S(=O)(=O)O)c(C)c1N1CCCC1=O,2.0,-3.4,20761*,-1.6,-3.1,-5.6
CCCc1cc(Nc2c(C)n(C)n(-c3ccccc3)c2=O)n2c(nc3ccccc32)c1C#N,-0.1,1.8,22932*,-6.4,-2.0,-4.5
O=C(OCc1ccc(C(=O)c2ccccc2)cc1)c1cccc(-c2nnc(-c3ccccc3)o2)c1,-2.8,-2.0,13281,1.7,-2.1,-16.0
COc1ccc2ccccc2c1CN1CCSCC1,-15.8,3.5,13289,-2.0,-41.6,u
N#Cc1c(NC(=O)c2ccccc2Cl)n(Cc2ccccc2)c2nc3ccccc3nc12,9.0,1.4,2894,100.7*,31.3*,1.3
Cc1ccc(CN2C(=O)CCC2C(=O)NCc2cccnc2)cc1 (centres undefined),-6.0,2.6,21210*,-11.9,3.6,2.1
CC1CCN(C(=O)CSc2ccc(-c3ccc(F)cc3)nn2)CC1,-1.1,0.8,23070*,7.7,1.2,1.1
CC1CCN(C(=O)C2c3ccccc3C(=O)N3CCc4ccccc4C23)CC1 (centres undefined),-0.2,-3.7,22497*,-4.6,2.6,0.8
O=C(CCN1C(=O)c2ccccc2S1(=O)=O)NCc1ccc(F)cc1,u,x,u,-3.5,u,u
CCOC(=O)C1=C[C@@H](C(C)(C)C)N(S(=O)(=O)c2ccc([N+](=O)[O-])cc2)[C@H]1c1ccccc1Cl,x,x,x,8.2,x,x
S=c1[nH]nc(COc2ccc(Cl)cc2)o1,-4.5,-0.5,19965*,-3.6,u,0.3
Cc1ccccc1Cn1ccc2ccc(-c3ccc4ccn(Cc5ccccc5)c4c3)cc21,x,x,x,4.8,x,x
Brc1cccc(-c2cnc3n2CCCCC3)c1,0.6,1.3,2419,3.5,-0.5,5.5
CCn1ncc(C2=NOC(C(=O)NCc3ccccc3)C2)c1C (centres undefined),-1.1,-1.1,26555*,-8.2,u,-9.6
CCOC(=O)C1=C(C)NC(C)=C(C(=O)OCC)C1,-3.5,-2.9,18757*!,-6.7,u,u
Cc1cccc(NC(=O)Nc2nc3ncccn3c2-c2ccc(F)cc2)c1,x,x,x,-24.6,x,x
